Assay outcomes from PubChem.
TAR Tat displ = TAR RNA-Tat peptide displacers, HIV-1, primary screen, biochemical, FRET, FAM/TAMRA-labeled Tat. HIV-1 TAR RNA, Tat peptide displacement FRET; active compounds read high. z-score (concentration not given with the values). 0.6% of 100,000 active; active means z-score of 3 or more in at least 2 runs
CDC25B CDK2 inh = primary biochemical HTRF screen for blockers of M-phase inducer phosphatase 2 binding to CDK2/cyclin A. P30305+P24941. z-score (no concentration beside the values). HTRF CDC25B-CDK2/CyclinA binding, anti-His/anti-Flag; active compounds read high. AID 1259370, 2018. 0.72% of 94,000 active; in the data active means z-score above about 3.2
Of the large screens only hits and unclear results are named; the others gave an inactive call. Only some compounds are listed: those with a hit (about 0.86% of all), similar ones and a draw of the others.

C=C1c2cccc(O)c2C(O)=C2C(=O)[C@]3(O)C(O)=C(C(N)=O)C(=O)[C@@H](N(C)C)[C@@H]3[C@@H](O)[C@H]12	TAR Tat displ 16 (no result: CDC25B CDK2 inh)
COCCNc1cc(N2CCN(C(=O)c3ccco3)CC2)c2noc3c2c1C(=O)c1ccccc1-3	none
COc1ccc(C2CC(=O)N3CN(c4ccc(C)c(C)c4)CSC3=C2C#N)c(OC)c1 (stereo not drawn)	CDC25B CDK2 inh 3.7
O=C(CN1C(=O)c2cccnc2Oc2ccccc21)N1CCCC1	none (no result: CDC25B CDK2 inh)
O=C1C2=C(NC3=C(C(=O)c4ccccc43)C23C(=O)Nc2ccccc23)c2ccccc21	CDC25B CDK2 inh 12 (no result: TAR Tat displ)
Cc1cc(OCc2cc(=O)n3c4c(sc3n2)CCCC4)ccc1Cl	none
CC(C)CC(=O)N[C@H](C(=O)N[C@H](C(=O)N[C@@H](CC(C)C)[C@@H](O)CC(=O)N[C@@H](C)C(=O)N[C@@H](CC(C)C)[C@@H](O)CC(=O)O)C(C)C)C(C)C	TAR Tat displ 19 (no result: CDC25B CDK2 inh)
Cc1ccc(-c2cc(N3CCN(S(=O)(=O)c4cccc5nsnc45)CC3)ncn2)cc1	none (no result: CDC25B CDK2 inh)
O=C(O)c1ccccc1N1CCCCC1	none (no result: TAR Tat displ)
O=C(Nc1nc2c(s1)CCCC2)Nc1ccc(Br)cc1F	none (no result: CDC25B CDK2 inh)
N#CC1=C(N)Oc2n[nH]c(-c3ccc4c(c3)OCO4)c2C1c1cccs1 (stereo not drawn)	none (no result: TAR Tat displ)
CCc1ccc(OCc2nnc(SCc3cc(=O)c4cc(C)cc(C)c4[nH]3)n2C)cc1	none (no result: CDC25B CDK2 inh)
CCCCCn1c(=O)c2c(nc3n2CCN3c2ccc(C)cc2)n(C)c1=O	TAR Tat displ 5.2 (no result: CDC25B CDK2 inh)
Cn1c(=O)c2c(-c3ccccc3Br)n(-c3ccc4c(c3)nc(CO)n4C)cc2n(C)c1=O	none
Cc1sc2ncn(CC(=O)N(C)C3CCCCC3)c(=O)c2c1S(=O)(=O)N1CCN(C)CC1	CDC25B CDK2 inh 15
Cc1ccc(C)n1-c1ccc(Cl)c(C(=O)O)c1	TAR Tat displ 16.3
N#CC1=C2SCN(c3cccc(Cl)c3)CN2C(=O)CC1c1ccccc1 (stereo not drawn)	CDC25B CDK2 inh 9.2
Cc1ccc(-c2nonc2NC(=O)c2nn(-c3ccc(F)cc3)ccc2=O)cc1	none
COc1ccc2c(c1)c(=O)oc1cc3oc4c(c3cc12)CCCC4	TAR Tat displ 3.7
O=C(CSc1nc2c(c(=O)[nH]1)CCC2)Nc1ccc(Oc2ccccc2)cc1	none
Cn1nc(C(=O)N2CCN(c3ccc(Cl)cc3)CC2)c2c1-c1ccccc1OC2	none
CCc1ccccc1N1CSC2=C(C#N)C(c3cccs3)CC(=O)N2C1 (stereo not drawn)	CDC25B CDK2 inh 6.73
Cc1ccc(Nc2ncnc3onc(-c4ccc(C)cc4)c23)cc1	none (no result: CDC25B CDK2 inh)
Cn1c(=O)c2cc(C(=O)NCCCN3CCCC3)sc2c2ccccc21	none
Cc1cc(=O)n2nc(N3CCCC3C(=O)Nc3ccc(Br)cc3F)sc2n1 (stereo not drawn)	none
O=C(NCCN1CCC(Cc2ccccc2)CC1)NC1COc2ccccc2C1 (stereo not drawn)	none (no result: CDC25B CDK2 inh)
O=C(COCc1cc(-c2ccc3c(c2)OCO3)on1)N1CCOCC1	none (no result: CDC25B CDK2 inh)
Nc1ccc(-c2nc3ccc(N)cc3[nH]2)cc1	none (no result: TAR Tat displ)
Cc1nn2cc(-c3ccccc3)cc2c2c(C)n(Cc3ccccc3)c(C)c12	none
CCCCN1CCS(=O)(=O)c2c(Cl)c(N3CCOCC3)nc(Oc3ccc(F)cc3)c21	none
COc1ccc(-n2c(C)c3c(C)nn4cc(-c5ccc(C)o5)cc4c3c2C)cc1	TAR Tat displ 16, CDC25B CDK2 inh 7.2
Cc1ccc(C2Nc3ccccc3NC3=C2C(=O)CC(c2cccs2)C3)cc1 (stereo not drawn)	none
O=C(Cn1ncc2c3ccccc3n(Cc3ccc(F)cc3)c2c1=O)N1CCCC1	none
Cc1ccc(Nc2nc(-c3ccc(O)c(O)c3)cs2)nc1	TAR Tat displ 16
N#CC1=C2SCN(c3ccc(F)cc3)CN2C(=O)CC1c1c(F)cccc1Cl (stereo not drawn)	none
Cc1oc2ccc(NS(=O)(=O)c3ccc(F)cc3)cc2c1C(=O)O	none
Cc1nc2ccc(-c3nc4ccc(N)cc4[nH]3)cc2[nH]1	CDC25B CDK2 inh 5 (no result: TAR Tat displ)
Cc1csc(NC(=O)CCc2nnc3ccc(N4CCCC4)nn23)n1	none (no result: CDC25B CDK2 inh)
Cc1ccc(S(=O)(=O)Nc2cc(Sc3nc(C)cc(C)n3)c(O)c3ccccc23)cc1	none (no result: TAR Tat displ)
COc1ccc(C2CC(=O)N3CN(c4ccccc4)CSC3=C2C#N)c(OC)c1 (stereo not drawn)	CDC25B CDK2 inh 5.2
Clc1ccc(-c2noc(CCCc3nc4ccccc4[nH]3)n2)cc1	none
COCCCNc1nc2c(S(=O)(=O)c3ccccc3)nnn2c2ccccc12	none
COc1ccc(N2CSC3=C(C#N)C(c4c(F)cccc4Cl)CC(=O)N3C2)cc1 (stereo not drawn)	CDC25B CDK2 inh 3.7
Cc1ccc(CN(C(=O)c2sc3ccccc3c2Cl)c2ccccn2)o1	none
Cc1nnc2c(N3CCCCC3C)nc3ccccc3n12 (stereo not drawn)	none (no result: TAR Tat displ)
NC(=O)CSc1nc2c(sc3ccccc32)c(=O)n1CCCC(=O)NC1CCCC1	none
CSc1nc2c(c(Nc3cccc(O)c3)n1)CCC2	none
Oc1cc(O)c2c(c1)O[C@H](c1cc(O)c(O)c(O)c1)[C@H](O)C2	TAR Tat displ 30 (no result: CDC25B CDK2 inh)
O=c1c2c(nc3cc(-c4ccccc4)[nH]n13)CCCC2	none (no result: TAR Tat displ)
